Some of the results follow. The hit rate among all sequences tested is not known here.
Target: furin, P09958
Experiment: furin cleavage Z-score vs untreated control; higher = more cleavage, active = 3.5 or more, inactive = 1 or less, 8 variable residues between constant flanks
Outline: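 Sequencing of released DNA, tagged with adapters by PCR, gave read counts used as abundance. That DNA was freed when purified furin cut N-terminally bead-bound 8-mer peptides fused to a cDNA oligonucleotide, in 0.01 ml reactions at 1:10 enzyme:substrate in 50 mM HEPES pH 7.5 with CaCl2 and NaCl, lasting 7.5, 15 or 30 min. The cleavage Z-score was the lowess-adjusted log count versus furin-free reactions, scaled by median absolute deviation.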

furin, P09958, sequence (P09958 whole entry): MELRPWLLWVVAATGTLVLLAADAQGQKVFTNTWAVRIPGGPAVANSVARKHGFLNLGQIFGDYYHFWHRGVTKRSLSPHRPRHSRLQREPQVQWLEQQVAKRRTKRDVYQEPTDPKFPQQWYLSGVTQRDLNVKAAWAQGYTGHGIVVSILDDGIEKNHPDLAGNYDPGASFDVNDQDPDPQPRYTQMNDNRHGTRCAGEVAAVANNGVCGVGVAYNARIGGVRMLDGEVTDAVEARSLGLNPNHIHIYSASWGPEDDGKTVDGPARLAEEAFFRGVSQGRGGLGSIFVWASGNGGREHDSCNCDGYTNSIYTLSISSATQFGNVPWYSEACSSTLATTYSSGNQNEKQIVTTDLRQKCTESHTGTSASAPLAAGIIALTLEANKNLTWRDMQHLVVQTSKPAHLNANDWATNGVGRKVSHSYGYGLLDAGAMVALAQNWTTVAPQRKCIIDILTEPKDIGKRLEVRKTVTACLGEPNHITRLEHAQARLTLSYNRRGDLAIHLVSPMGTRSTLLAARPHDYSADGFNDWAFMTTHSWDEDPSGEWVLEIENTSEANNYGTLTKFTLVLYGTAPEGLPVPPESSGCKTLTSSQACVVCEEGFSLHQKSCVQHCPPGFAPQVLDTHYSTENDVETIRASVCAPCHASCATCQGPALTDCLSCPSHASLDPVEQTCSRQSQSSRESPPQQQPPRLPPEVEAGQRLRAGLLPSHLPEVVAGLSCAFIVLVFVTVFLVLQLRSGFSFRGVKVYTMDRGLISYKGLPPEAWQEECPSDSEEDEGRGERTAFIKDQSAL

Sequence	furin cleavage Z-score (7.5 min)	furin cleavage Z-score (15 min)	furin cleavage Z-score (30 min)
CASLMAFTAAAGNASASA [HC1055]	-0.632 (inactive)	-0.242 (inactive)	-1.13 (inactive)
CAAAASKVKAAGNASASA [HC1407]	0.991 (inactive)	-0.764 (inactive)	-0.995 (inactive)
CARCRRALRRAGNASASA [FS-1687]	3.87 (active)	3.85 (active)	7.16 (active)
CARARRAVDKAGNASASA [FS-2252]	6.76 (active)	6.96 (active)	6.15 (active)
CARARRAIAAAGNASASA [FS-3148]	5.95 (active)	5.73 (active)	4.12 (active)
CARARRAVQKAGNASASA [FS-3149]	1.2	0.71 (inactive)	1.68
CAVCAAILRRAGNASASA [HC1109]	-1.76 (inactive)	-0.361 (inactive)	0.614 (inactive)
CARARRALRRAGNASASA [FS-2130]	3.99 (active)	4.89 (active)	7.04 (active)
CARARRQDVKAGNASASA [FS-2649]	0.761 (inactive)	0.529 (inactive)	2.07
CARARRVTDAAGNASASA [FS-2890]	-1.51 (inactive)	-0.986 (inactive)	-0.304 (inactive)
CARCIRAFCRAGNASASA [FS-2897]	-0.211 (inactive)	0.945 (inactive)	0.335 (inactive)
CARARRVLEAAGNASASA [FS-1685]	-0.496 (inactive)	-0.739 (inactive)	-0.66 (inactive)
CAAGVGIYLLAGNASASA [HC1661]	-0.0484 (inactive)	-0.628 (inactive)	0.389 (inactive)
CARLHGLSAFAGNASASA [HC1603]	-0.521 (inactive)	-1.08 (inactive)	0.0737 (inactive)
CAFTPCSGSWAGNASASA [HC1827]	-0.899 (inactive)	-0.656 (inactive)	-0.511 (inactive)
CACEMEECSQAGNASASA [HC1800]	-0.225 (inactive)	0.44 (inactive)	-0.298 (inactive)
CARLRKGCGAAGNASASA [FS-2157]	-0.162 (inactive)	0.798 (inactive)	-0.0332 (inactive)
CAQKGRVRRAAGNASASA [FS-78]	11.9 (active)	10.5 (active)	7.65 (active)
CAGKVRLRRAAGNASASA [FS-655]	8.27 (active)	7.38 (active)	7.81 (active)
CALEGRRKRAAGNASASA [FS-938]	9.45 (active)	10.2 (active)	8.2 (active)
CAAPRRLRRAAGNASASA [FS-7]	6.44 (active)	6.75 (active)	5.94 (active)
CAGKVLIDILAGNASASA [HC1083]	-0.625 (inactive)	-0.337 (inactive)	-0.826 (inactive)

Sequence	furin cleavage Z-score (7.5 min)	furin cleavage Z-score (15 min)	furin cleavage Z-score (30 min)
CARGVAKAVDAGNASASA [HC754]	-0.917 (inactive)	0.591 (inactive)	0.29 (inactive)
CALWILQASLAGNASASA [HC610]	-0.000456 (inactive)	2.88	1.52
CADCNTCVTQAGNASASA [HC887]	0.505 (inactive)	-0.795 (inactive)	-0.033 (inactive)
CAEVPCHCPSAGNASASA [HC2380]	-0.21 (inactive)	0.0658 (inactive)	-0.42 (inactive)
CASTPCSAHRAGNASASA [HC2573]	0.385 (inactive)	0.166 (inactive)	1.63
CAGMGRVRRAAGNASASA [FS-27]	11.2 (active)	10.9 (active)	10 (active)
CALEGRVRRAAGNASASA [FS-268]	10.4 (active)	10.8 (active)	9.36 (active)
CAWLKRRKRAAGNASASA [FS-1181]	11.7 (active)	10.8 (active)	7.39 (active)
CAVLKEVKAAAGNASASA [HC1404]	-0.975 (inactive)	0.455 (inactive)	-0.678 (inactive)
CAYLNRYKRAAGNASASA [FS-635]	8.98 (active)	9.12 (active)	5.24 (active)
CATIASPKGPAGNASASA [HC705]	-0.242 (inactive)	-0.653 (inactive)	-1.2 (inactive)
CACGKYLFNWAGNASASA [HC1631]	-0.792 (inactive)	-0.758 (inactive)	-0.511 (inactive)
CAPVENLETTAGNASASA [HC759]	0.416 (inactive)	0.844 (inactive)	0.545 (inactive)
CAYDVVCCSMAGNASASA [HC2109]	0.403 (inactive)	-1.03 (inactive)	-0.733 (inactive)
CAPEGRRKRTAGNASASA [FS-1042]	7.2 (active)	9.98 (active)	7.54 (active)
CAPEGRTWAQAGNASASA [HC196]	0.395 (inactive)	-0.56 (inactive)	-1.92 (inactive)
CAVDAETHVTAGNASASA [HC351]	-2.06 (inactive)	-2.12 (inactive)	-1.23 (inactive)
CARRKRLPEMAGNASASA [FS-1778]	0.399 (inactive)	0.463 (inactive)	-1.64 (inactive)
CARRKREKTQAGNASASA [FS-3165]	5.81 (active)	8.48 (active)	5.8 (active)
CALSKRSLRDAGNASASA [FS-1373]	4 (active)	8.19 (active)	6.86 (active)
CARRKREVQMAGNASASA [FS-2779]	6.69 (active)	7.05 (active)	7 (active)
CARRVRSYGQAGNASASA [FS-2084]	2.55	4.27 (active)	5.55 (active)

Reference: the supplement of paper PMC3545927
